IL1B secr inh: blocks inflammasome-driven IL-1 beta release. THP-1 LPS/ATP IL-1B secretion, AlphaLISA, 16 h; active compounds read low. activity change, % at 57.5 µM. 360,000 tested, 4.7% active. AID 743279; in the data active = activity change below about -50%; inconclusive = mostly about -30% to -49%
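Secreted IL-1B measured by AlphaLISA bead assay after 16 h compound exposure of THP-1 cells; compounds (final up to 57.5 uM) added 1 h before LPS (250 ng/mL) and ATP (1.25 mM) stimulation; lower signal means less secretion.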
DT40 TDP1 no CPT: qHTS for Inhibitors of human tyrosyl-DNA phosphodiesterase 1 (TDP1): qHTS in cells in absence of CPT | DT40 Tdp1-/- hTDP1 cells, no CPT, ATP luminescence, 48 h | Potency, µM (titrated, usually from 46.2 µM), most hits filed as inhibitors | 420,000 tested, 15% active | AID 686978, 2013; also: nearly all actives have a fitted effect of over 55% in size
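Growth of hTDP1-complemented DT40 Tdp1-knockout cells is measured by ATP luminescence after at least 48 hr compound exposure at 37 °C, with DMSO substituting for the 20 nM CPT used in the parallel screen.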
HT1080 IDH1KD tx: kills HT-1080 cells with IDH1 knockdown. HT-1080 IDH1 knockdown viability, ATP luminescence, 48 h. AID 686971. Potency, µM (series often up to 46.1 µM), actives largely listed as cytotoxic. 360,000 tested, 2% active
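% activity derives from luminescence (CellTiter-Glo), normalised to DMSO and no-cell wells. HT-1080-IDH1KD cells, 750/well, had 48 h compound exposure at 37 °C.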
HT1080-NT tox: kills 2HG-producing HT-1080-NT fibrosarcoma cells; 360,000 tested, 1.6% active; Potency, µM (series often up to 46.1 µM), usual class: cytotoxic; HT-1080-NT fibrosarcoma viability, CellTiter-Glo ATP luminescence, 48 h;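 also: NT is the 2HG producing partner of a matched IDH1 knockdown line; nearly all actives have a fitted effect of over 55% in size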
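750 cells/well, RPMI + 5% FBS; 2 h settle, compound pin-transfer, 48 h at 37 degrees C. CellTiter-Glo 10 min RT, luminescence. Normalized to DMSO and media-only wells.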
ELG1 repair inh: inhibitors of ELG1-dependent DNA repair in HEK293T cells; HEK293T ELG1-luciferase reporter, luminescence, 16 h; DNA damage induced by 5-fluorouridine; Potency, µM (highest dose often 46.1 µM), usual class: inhibitors; 330,000 tested, 2.3% active; also: nearly all actives have a fitted effect of over 55% in size
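Step one: seed 2,000 cells per well. Step two: pin-transfer compound or DMSO alongside 5-fluorouridine. Step three: incubate 16 hr, 37 °C, 5% CO2. Step four: add ONE-Glo, wait 30 min, read luminescence.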
TDP1 cell CPT: growth inhibition of DT40 Tdp1-/-;hTDP1 cells with camptothecin (screen for TDP1 inhibitors); chicken DT40 Tdp1-/-;hTDP1 cells + 20 nM CPT, ATP luminescence, 48 h; Potency, µM (titrated, usually from 46.2 µM), usual class: inhibitors; 420,000 tested, 12% active; also: nearly all actives have a fitted effect of over 55% in size
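Cell growth measured by CellTiter-Glo luminescence after a minimum 48 h, 37 C compound exposure with 20 nM CPT in Tdp1-knockout DT40 cells stably expressing hTDP1, seeded 400/well; qHTS titration format.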
Large screens that a line does not name were inactive. In the library only some 19% were active in any assay of this set; here they are far more common. Unless noted, calls follow the shape of the dose curve; as a rule, active = well fitted curve in the direction sought with a large enough effect; inconclusive = small, poorly fitted or top-dose-only effect, or another doubt; inactive = no such curve, though single readings can be large; an effect the other way counts as inactive or inconclusive.

COc1cc(/C=C/c2ccc3cccc(O)c3n2)ccc1O	IL1B secr inh inconclusive, DT40 TDP1 no CPT 16.4µM, HT1080 IDH1KD tx inconclusive, ELG1 repair inh inconclusive, TDP1 cell CPT inconclusive
O=C(Cc1ccc(Cl)cc1)NNC(=O)C(=O)NC1CCCCC1	none
COc1cccc(-c2nccc(NCCc3c[nH]c4ccc(OC)cc34)n2)c1	DT40 TDP1 no CPT inconclusive, TDP1 cell CPT 13µM (no result: IL1B secr inh, HT1080 IDH1KD tx, HT1080-NT tox, ELG1 repair inh)
O=C(c1ccccc1Br)N1CCN(c2ccc([N+](=O)[O-])c(N3CCOCC3)c2)CC1	none
CCOc1ccccc1NC(=O)c1c(NCc2ccc(OC)c(OC)c2OC)sc2c1CCC(C)C2 (stereo not drawn)	DT40 TDP1 no CPT 18µM, TDP1 cell CPT inconclusive (no result: IL1B secr inh, HT1080 IDH1KD tx, HT1080-NT tox, ELG1 repair inh)
CCc1nc2ccc(C(=O)N3CCCCC3)cn2c1N(C)CCCc1ccccc1	DT40 TDP1 no CPT inconclusive, TDP1 cell CPT inconclusive (no result: ELG1 repair inh)
Cc1cn2c(=O)cc(COC(=O)c3cccc(NC(=O)C(C)Oc4ccccc4)c3)nc2s1 (stereo not drawn)	none (no result: IL1B secr inh, HT1080 IDH1KD tx, HT1080-NT tox, ELG1 repair inh)
CCCCOc1ccc(C(=O)CCN2CCCCC2)cc1	DT40 TDP1 no CPT 6.51µM, HT1080 IDH1KD tx 18.4µM, HT1080-NT tox inconclusive, TDP1 cell CPT 8.2µM
CCCC(=O)N(c1ccc(OCC)cc1)S(=O)(=O)c1ccc2c3c(cccc13)C(=O)N2C	DT40 TDP1 no CPT 13µM, TDP1 cell CPT 14.6µM
COCCn1c(N)c(C#N)c2nc3ccccc3nc21	none
Cc1cccc(C)c1NC(=O)CNC(=O)C(NC(=O)c1ccc(C(C)(C)C)cc1)C(C)C (stereo not drawn)	DT40 TDP1 no CPT 20.6µM, ELG1 repair inh 5.17µM, TDP1 cell CPT inconclusive
Nc1ccccc1SC(CC(=O)c1ccccc1)c1ccc([N+](=O)[O-])cc1 (stereo not drawn)	IL1B secr inh inconclusive, DT40 TDP1 no CPT 16µM, HT1080 IDH1KD tx inconclusive, TDP1 cell CPT 15µM (no result: ELG1 repair inh)
COc1ccccc1C(=O)NCCC(=O)N1CCN(c2ccccc2Cl)CC1	DT40 TDP1 no CPT inconclusive, ELG1 repair inh inconclusive, TDP1 cell CPT inconclusive
CCCc1nnc(NC(=O)CCC(=O)N2CCN(c3ccccc3)CC2)s1	none
O=C(Nc1cc(C2CC2)nn1-c1ccccc1)c1ccc(F)cc1	none
Cc1ccc(Cn2c(N/N=C/c3ccncc3)nc3c2c(=O)n(C)c(=O)n3C)cc1	DT40 TDP1 no CPT 18µM, TDP1 cell CPT inconclusive
COc1ccccc1-c1cc(-c2ccccc2)nc(SCC(=O)O)c1C#N	TDP1 cell CPT inconclusive
CCOC(=O)c1ccc(OCC2c3cc(OC)c(OC)cc3CCN2C(=O)Cc2ccc(F)cc2)cc1 (stereo not drawn)	DT40 TDP1 no CPT 18µM, TDP1 cell CPT 23µM (no result: IL1B secr inh, HT1080 IDH1KD tx, HT1080-NT tox, ELG1 repair inh)
COc1cc(OC)cc(-c2nc3nc(C)c(CCC(=O)Nc4ccc(F)cc4F)c(C)n3n2)c1	DT40 TDP1 no CPT 13µM, TDP1 cell CPT inconclusive (no result: IL1B secr inh, HT1080 IDH1KD tx, HT1080-NT tox, ELG1 repair inh)
Cc1ccc(-c2onc(C)c2C)cc1S(=O)(=O)NCc1ccco1	DT40 TDP1 no CPT inconclusive, TDP1 cell CPT 23µM (no result: IL1B secr inh, HT1080 IDH1KD tx, HT1080-NT tox, ELG1 repair inh)
Cc1ccc(C(=O)N2CCN(c3ccc([N+](=O)[O-])c(N4CCOCC4)c3)CC2)cc1	DT40 TDP1 no CPT inconclusive, TDP1 cell CPT 29µM
Cc1ccc(C2=N/C(=C\c3cccs3)C(=O)N2Nc2ccccc2)cc1	DT40 TDP1 no CPT inconclusive, ELG1 repair inh 14.6µM, TDP1 cell CPT inconclusive
O=C(COC(=O)CCc1ccccc1)Nc1cc([N+](=O)[O-])ccc1F	none
CC(C)(C)c1cc(NC(=O)Nc2ccc(Br)cc2Cl)no1	IL1B secr inh -57, DT40 TDP1 no CPT inconclusive, TDP1 cell CPT 21µM
Cc1onc(-c2ccccc2)c1C(=O)N/N=C(\N)COc1ccc(Cl)cc1	DT40 TDP1 no CPT inconclusive, HT1080 IDH1KD tx inconclusive, HT1080-NT tox inconclusive, TDP1 cell CPT 16.4µM
O=C(CCc1ccccc1)NNC(=S)NCc1ccc(Cl)cc1	TDP1 cell CPT inconclusive
O=C(Nc1cccc(F)c1)C1CCN(c2nc3ccccc3[nH]2)CC1	DT40 TDP1 no CPT inconclusive, TDP1 cell CPT 23µM (no result: IL1B secr inh, HT1080 IDH1KD tx, HT1080-NT tox, ELG1 repair inh)
CCCCCCOc1ccc(-c2nc3ccc(Br)cc3c(=O)o2)cc1	none (no result: IL1B secr inh, HT1080 IDH1KD tx, HT1080-NT tox, ELG1 repair inh)
CC(C)(C)C1CCSC2=NCCC[C@]2(c2ccccc2)C1 (stereo partly drawn)	DT40 TDP1 no CPT 18.4µM, TDP1 cell CPT inconclusive (no result: ELG1 repair inh)
CC(C)n1c(/N=C/c2ccccc2O)nc2ccccc21	none
CCCC(=O)Nc1nc(C)c(-c2csc(Nc3cc(OC)ccc3OC)n2)s1	DT40 TDP1 no CPT 6.5µM, ELG1 repair inh 5.2µM, TDP1 cell CPT 4.6µM
O=C(CSc1nnc(-c2ccccc2F)o1)N1CCNC1=O	IL1B secr inh inconclusive, ELG1 repair inh inconclusive
COc1cccc(COC(=O)c2ccc(-c3nnn(Cc4cccc(OC)c4)n3)cc2)c1	none (no result: IL1B secr inh, HT1080 IDH1KD tx, HT1080-NT tox, ELG1 repair inh)
CC(=O)N1CCC[C@@]2(CCN(Cc3ccc(C#N)cc3)C2)C1	none (no result: IL1B secr inh, HT1080 IDH1KD tx, HT1080-NT tox, ELG1 repair inh)
CCOC(=O)COc1ccc(C(=O)c2ccccc2)c(O)c1	none
C=CCn1c(C)cc(-c2csc(NC(=O)CCc3nc4ccccc4c(=O)[nH]3)n2)c1C	DT40 TDP1 no CPT inconclusive, ELG1 repair inh inconclusive, TDP1 cell CPT inconclusive
O=C(C1=C(O)C(=O)N(CCN2CCOCC2)C1c1cccc(F)c1)c1cc2ccccc2o1 (stereo not drawn)	none
CCOP(=O)(OCC)C(C)(C)NC(=O)Nc1ccc(Cl)c(Cl)c1	IL1B secr inh -66.5, DT40 TDP1 no CPT inconclusive, ELG1 repair inh inconclusive
CC(C)C[C@@H](CC#N)N1CCN(Cc2ccccc2)CCC1=O	none
Cn1c(=O)n(C)c2cc(N3CCCCC3)c(NC(=O)c3c(F)cccc3F)cc21	DT40 TDP1 no CPT 25.9µM, TDP1 cell CPT 13µM (no result: IL1B secr inh, HT1080 IDH1KD tx, HT1080-NT tox, ELG1 repair inh)
